MazF activator: MazEF (E. coli) toxin RNase activation | P0AE70 | FAM/BHQ RNA-DNA oligo cleavage fluorescence, 5 h | activation, % at 20 µM | 350,000 tested, 0.32% active | AID 504720; in the data active = activation above about 50%
Target sequence (P0AE70 whole entry, looked up): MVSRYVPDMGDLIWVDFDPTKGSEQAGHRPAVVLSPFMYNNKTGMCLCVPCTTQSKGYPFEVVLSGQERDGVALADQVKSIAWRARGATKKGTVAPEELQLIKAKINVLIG
Sa RN4220 lethal: kills Staphylococcus aureus RN4220; 330,000 tested, 0.33% active; inhibition, % (concentration not given with the values); S. aureus RN4220 growth, OD600, 16 h; in the data active = inhibition above about 85%;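 also: plate controls were untreated cells for no effect and reference antibiotic for full effect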
Sa ugtP lethal: growth inhibition of S. aureus ugtP deletion strain. growth inhibition, % (no concentration beside the values). AID 1259309. S. aureus RN4220 ugtP deletion, OD600 growth, 16 h. 330,000 tested, 0.54% active; in the data active = growth inhibition above about 68%;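 also: plate controls were untreated wells for no effect and antibiotic for full effect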
PfHsp40 yeast: rescue of PfHsp40-mediated yeast toxicity; growth rescue, % at 12.5 µM; 340,000 tested, 0.68% active; AID 504582; S. cerevisiae expressing PfHsp40, growth rescue, ATP luminescence; in the data active = growth rescue above about 28%, passing the limit was not always enough; inconclusive = no clear call, values can overlap the other calls;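 also: yeast W303a lacking pdr1 and pdr3 grown in galactose medium; growth measured after three days at 30 °C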
TcdB GH inh: TcdB glycohydrolase inhibition; P18177; TcdB glycohydrolase enzymatic assay, plate reader; inhibition, % at 9.99 µM; 350,000 tested, 0.24% active; in the data active = inhibition above about 10%
Mtb hypoxia rep: reduces hypoxia-regulated biosensor signal in M. tuberculosis; M. tuberculosis hypoxia-regulated fluorescent reporter, fluorescence; fluorescence inhibition, % (concentration not given with the values); 300,000 tested, 0.1% active; in the data active = fluorescence inhibition mostly above about 23%, no sharp cut-off; inactive = mostly below about 17%
* = called active by the depositor; ? = inconclusive; . = not tested or not shown; ! = not active in a repeat. In the library only some 1.3% were active in any assay of this set; here they are far more common.

SMILES	MazF activator	Sa RN4220 lethal	Sa ugtP lethal	PfHsp40 yeast	TcdB GH inh	Mtb hypoxia rep
O=C(COC(=O)c1cc(F)c(F)cc1Cl)NC1CC1	23	6	5	0	0	11
COc1ccc2c3c([nH]c2c1)[C@H](CO)N(C(=O)CN1CCOCC1)CC31CCN(CC2CCCC2)CC1	.	.	.	.	-3	.
CN(C)CCCn1c(SCC(=O)Nc2nc(-c3cccc(Br)c3)cs2)nc2ccccc2c1=O	-35	101*	100*	-1	2	.
Nc1nonc1-n1nnc(C(=O)NN=Cc2cccc(Cl)c2)c1-c1ccc2c(c1)OCO2	.	19	18	.	.	5
COc1ccc2[nH]c(=O)c(CN(Cc3cccnc3)C(=O)Nc3ccccc3)cc2c1	4	5	7	288*	.	-2
CC(=O)C[C@H]1c2ccccc2S(=O)(=O)N1C1CCCCC1	-1	.	.	-1	14*	.
CC[C@H](C)C(=O)O[C@H]1C[C@@H](C)C=C2C=C[C@H](C)[C@H](CC[C@@H]3C[C@@H](O)CC(=O)O3)[C@H]21	7	10	-1	69*!	1	9
COCCCn1c(=C(C#N)C(=O)Nc2ccc(C(=O)O)cc2)sc(=Cc2ccccc2OC(C)C)c1=O	.	12	-1	.	.	-2
COc1ccc(NC(=O)Cn2nnc(-c3ccccc3NC(=O)c3cccs3)n2)cc1	42	4	-3	65*	.	13
Cc1cccnc1Nc1nc(-c2ccccn2)cs1	7	98*	99*	77*	.	.
CC(C)N(Cc1ccccc1)C(=O)CN1c2cccc3cccc(c23)S1(=O)=O	7	4	4	70*	1	6
NS(=O)(=O)c1ccc(NC(=O)c2ccc3c(c2)CCCC3)cc1	72*	7	18	-1	0	-1
O=C(Nc1nc2c(Cl)cccc2s1)c1ccc([N+](=O)[O-])o1	-12	100*	100*	2	0	-6
COc1ccc(OC)c(/C=C/c2ccnc3ccccc23)c1	-1	.	.	2	2	.
COc1ccc(-c2ccc3c(c2)[C@H]2[C@H](CCN2C(=O)CN2CCOCC2)[C@H](CO)N3)cc1	.	.	.	.	-3	.
Cn1c(=O)[nH]c(=O)c2c1[nH]c(=S)n2CCCc1ccccc1	-6	-2	-1	1	12*	-1
O=C1NC(=S)S/C1=C\C=C\c1ccc([N+](=O)[O-])o1	-5	100*	100*	0	0	.
CC(C)Cc1nc(N2CCCCC2)c(C#N)c2c1CCC2	1	2	86*	-1	.	.
COc1ccc(OC)c(NC(=O)CCn2c(=S)[nH]c3ccccc3c2=O)c1	-11	1	0	6	1	4
Cc1cc2c(cc1C)C(=O)C(Br)=C(N)C2=O	2	38	13	-1	-1	-11
COc1ccc(OC)c(NC(=O)c2ccc3c(=O)n(CCc4ccccc4)c(=S)[nH]c3c2)c1	52*	-1	-6	-1	1	-12
O=C(Cn1cnc2ccc(Cl)cc2c1=O)c1cccs1	0	-12	1	0	.	17
CCOC(=O)c1ccc(N2C(=O)CC(N3CCC(O)(c4ccc(Cl)cc4)CC3)C2=O)cc1 (configuration not stated)	-2	5	-3	534*	.	-1
Cc1ccc(C2CN=NC23CCc2ccccc2C3=O)cc1 (configuration not stated)	-9	-3	0	0	.	6
CCc1nnc(NC(=O)c2ccc(S(=O)(=O)N(CC)Cc3ccccc3)cc2)o1	2	43	5	172*	.	-2
SMILES	MazF activator	Sa RN4220 lethal	Sa ugtP lethal	PfHsp40 yeast	TcdB GH inh	Mtb hypoxia rep
C[C@H]1CN([C@@H](C)CO)S(=O)(=O)c2ccc(/C=C/c3ccccc3)cc2O[C@@H]1CN(C)C(=O)NC1CCCC1	.	.	.	.	0	.
CCN(Cc1ccccc1)S(=O)(=O)c1ccc(C(=O)Nc2nnc(C)o2)cc1	-2	13	3	13	0	1
O=C1CC(N2CCN(c3ccc(O)cc3)CC2)C(=O)N1c1ccc2c(c1)OCO2 (configuration not stated)	0	-2	-6	0	-4	-5
CCn1c(-c2cc(-c3ccc(OC(C)C)cc3)nc3ccccc23)n[nH]c1=S	0	3	-13	-1	2	-1
CCC(C)C(N)C(=O)NC(CCC(=O)OCc1ccccc1)C(N)=O (configuration not stated)	68*	-19	-9	-1	1	5
O=C(OCc1ccccc1)c1cn(-c2ccccc2)nc1-c1ccncc1	-3	6	-12	104*	.	12
CC(NC(=O)COC(=O)/C=C/c1cccc(F)c1)c1ccccc1 (configuration not stated)	-9	1	2	-1	0	9
Cn1ncc2c(ON=C(N)c3ccc(C(F)(F)F)cc3)ncnc21	.	2	1	.	.	1
NCCCCC1CNC(=O)C(=O)N1CCc1cc(C(F)(F)F)cc(C(F)(F)F)c1 (configuration not stated)	.	3	2	.	.	17
CCC(Oc1ccccc1)C(=O)Nc1nnc(C)s1 (configuration not stated)	-5	-2	1	-2	.	1
Cc1cc(C)n(-c2nc3nonc3nc2Nc2cccc(C)c2C)n1	190*	7	4	-1	.	5
O=c1[nH]c(=O)n([C@H]2C[C@H](O)[C@@H](CO)O2)cc1I	1	.	.	76*	1	.
CCC(Oc1ccccc1)C(=O)Nc1ncc([N+](=O)[O-])s1 (configuration not stated)	6	21	41	166*	-1	5
C=C(C)COc1ccc(-c2[nH]ncc2-c2ccc(OC)c(OC)c2)c(O)c1	-3	.	.	1	.	.
CCN(C[C@H]1N[C@@](Cc2ccccc2)(C(=O)OC)[C@H]2C(=O)N(Cc3ccccc3)C(=O)[C@@H]12)C(=O)Nc1ccc(C(F)(F)F)cc1	-6	100*	100*	0	0	-16
O=C(NC1CC1)C1=CC(c2csc3ccccc23)CC(OCCCCO)O1 (configuration not stated)	.	6	4	.	.	9
COc1ccc(/C=C(/C#N)C(=O)Nc2ccc(O)cc2)cc1C(=O)O	3	.	.	0	18*	.
COC(=O)CC1c2cc(F)cc(F)c2S(=O)(=O)N1C1CCN(Cc2ccccc2)CC1 (configuration not stated)	.	6	0	.	.	2
O=C(Nc1ccccc1)N[C@@H]1CC[C@H](CCn2cc(C3(O)CCCC3)nn2)O[C@H]1CO	.	.	.	.	-3	.
CCc1ccc(CN(C)C(=O)c2cc(COc3cccc(C(F)(F)F)c3)on2)nc1	4	1	-9	112*	1	1
Cc1onc(-c2ccccc2)c1C(=O)NNC(=O)c1ccccc1	3	12	-2	0	0	1
COc1ccc(C(=O)/C=C/c2ccc(O)cc2)c2c1CC(O)C(C)(C)O2 (configuration not stated)	-67	2	13	0	23*	.
C[n+]1c2n(c3ccccc31)N=C(c1ccccc1)CS2	8	1	-2	0	-2	11

Assay outcomes from PubChem.
